Source: PubChem BioAssay
Most compounds without a hit are left out; they make up all but 3.5% or so of the library.
MITF primary: MITF inhibitors, primary screen, biochemical, AlphaScreen, human | Microphthalmia-associated transcription factor (Homo sapiens), O75030 | AlphaScreen MITF homodimerization, bead proximity signal | inhibition, % at 2.6 µM | 650,000 tested, 0.91% active; in the data active = inhibition above about 50%
Target sequence (O75030 whole entry, looked up): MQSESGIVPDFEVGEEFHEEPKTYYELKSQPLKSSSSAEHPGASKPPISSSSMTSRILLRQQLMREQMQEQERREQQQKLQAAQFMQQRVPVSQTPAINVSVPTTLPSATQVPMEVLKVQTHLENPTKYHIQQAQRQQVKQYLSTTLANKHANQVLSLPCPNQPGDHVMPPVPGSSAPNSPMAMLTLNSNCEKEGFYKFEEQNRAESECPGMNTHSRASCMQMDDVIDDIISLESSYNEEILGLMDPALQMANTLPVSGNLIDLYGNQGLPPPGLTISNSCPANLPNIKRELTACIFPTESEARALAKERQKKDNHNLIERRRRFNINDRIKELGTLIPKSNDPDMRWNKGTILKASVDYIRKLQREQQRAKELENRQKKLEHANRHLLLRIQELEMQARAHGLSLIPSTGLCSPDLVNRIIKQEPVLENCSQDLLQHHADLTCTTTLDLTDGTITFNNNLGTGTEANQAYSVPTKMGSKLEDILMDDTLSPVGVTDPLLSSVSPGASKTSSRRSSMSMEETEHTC
FBW7 activator: FBW7 E3 ligase activators, primary screen, biochemical, AlphaScreen, human; AID 1259310, 2017; 650,000 tested, 0.13% active; F-box/WD repeat-containing protein 7 (Homo sapiens), Q969H0; AlphaScreen FBW7–phospho-cyclin E peptide binding, activator screen; normalized activity (activation), % at 26.1 µM; in the data active = normalized activity above about 1.9%;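 note: purified mutant Fbw7 with reduced substrate affinity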
TEAD-YAP inh: TEAD-YAP interaction inhibition, primary screen, TEAD-YAP interaction inhibitor project, luminescence, HEK-TIYL cells. TEAD-Gal4/YAP UAS-luciferase luminescence. inhibition, % at 9.12 µM. 640,000 tested, 1.4% active; in the data active = inhibition above about 32%
GPR151 activ: activators of human GPR151, primary screen, cell-based, PathHunter beta-arrestin, luminescence | G-protein coupled receptor 151 (Homo sapiens), Q8TDV0 | PathHunter beta-arrestin GPR151 cells | activation, % at 11.2 µM | 650,000 tested, 1% active; in the data active = activation above about 4.9%
Hits are given with their value; - = inactive; ! = a repeat was not active.

SMILES	MITF primary	FBW7 activator	TEAD-YAP inh	GPR151 activ
CC(=O)NCCC(=O)Nc1ccc(OC(F)F)cc1	-	-	-	-
COc1ccc(C(=O)COc2cccc3c(=O)n(C)ccc23)cc1	-	-	48	-
Cc1cc[n+]2cc(C)n(Cc3cccc(F)c3)c2c1	-	-	40.8	-
COc1cc(CN2CCCCCC2)cc(OC)c1O	-	-	-	-
CCCSc1nnc2c(n1)OC(c1ccc(F)cc1)Nc1ccccc1-2 (configuration not stated)	-	-	-	-
COCCOC(=O)C1=C(C)NC2=C(C(=O)CC(c3ccccc3)C2)C1c1ccc(OCc2ccccc2)cc1 (configuration not stated)	-	3.4	-	-
COC(=O)C(C)Oc1cc(OC(C)C(=O)OC)c2c3c(c(=O)oc2c1)CCC3 (configuration not stated)	-	-	44	-
CC(C)(C)c1ccc(OCC(=O)Nc2nccs2)c(Br)c1	-	-	91	-
CCOCc1cc(CN2CCCCC2)c(O)c2ncccc12	103.2	-	-	-
COc1cccc(/C=C2/SC(=S)N(C)C2=O)c1OC	-	-	-	-
CCOC(=O)c1ccc(NC(=O)CC2C(=O)N(c3cccc(C(F)(F)F)c3)C(=S)N2CCc2ccc(OC)c(OC)c2)cc1 (configuration not stated)	-	-	-	-
COc1cc(OC)cc(C(=O)N2CCN(Cc3ccc(F)cc3)CC2)c1	-	-	-	-
O=c1nc(/C=C/c2c(O)ccc3ccccc23)cc(C(F)(F)F)[nH]1	-	-	-	-
CCc1ccccc1NC(=O)C(=O)NCCOC	-	-	-	-
CN(C)c1ccc(Nc2nc(N)c3ccccc3n2)cc1	-	-	91	-
O=C(Nc1ccc(Br)cn1)c1cc(Br)ccc1Cl	-	-	43	-
COc1cc(Nc2nc(C)cc(Nc3ccc(N4CCOCC4)cc3)n2)cc(OC)c1OC	-	-	70	-
CC1(C)Cc2ccccc2-c2[nH][nH]c(=O)c21	-	-	37	-
Cc1ccc(-c2cccc3cnc(NC4CCC(C(=O)N5CCCC5)CC4)nc23)cn1 (configuration not stated)	-	-	45.4!	-
O=C(NCCCN1CCCC1=O)c1csc(NC2CCN(Cc3ccccc3)CC2)n1	-	-	-	-
Oc1ccc(CCNc2nc(Nc3ncccn3)nc3c2ncn3-c2ccsc2)cc1	-	-	56.0	-
COc1ccc(C2C(C#N)=C(N)Oc3ccc4ccccc4c32)cc1OC (configuration not stated)	-	-	-	-
COC(=O)C1=C(C)NC2=C(C(=O)CC(c3cccs3)C2)C1c1cc(OC)ccc1OC (configuration not stated)	-	-	33.4	-
COc1cccc(N2C(=O)/C(=C/c3ccc([N+](=O)[O-])o3)C(=O)NC2=S)c1	71	-	-	-
CCN(CC)C(=O)C(=O)NCc1ccc(C)cc1	-	-	-	-
SMILES	MITF primary	FBW7 activator	TEAD-YAP inh	GPR151 activ
Nc1ccc(-c2cnn3c(NCc4cccs4)ccnc23)cc1	-	-	71.5	-
Cc1oc(-c2ccccc2Cl)nc1CSCC(=O)NC1CCCC1	-	-	-	-
O=C1NC(=S)S/C1=C\c1ccc(-c2cccc(C(=O)O)c2)o1	70.3	-	-	-
Cc1ccc[n+](CC(=O)Nc2sc(C)c(C)c2C#N)c1	-	-	-	-
O=S(=O)(Nc1ccc(Br)c2cccnc12)c1ccccc1	-	-	32.8	-
O=C(c1cccc(Nc2nccc(-c3ccc4nc(C5CC5)[nH]c(=O)c4c3)n2)c1)N1CCCC1	-	-	-	-
COc1ccccc1N1CCN(c2nnnn2-c2ccccc2)CC1	-	-	36.8	-
COCCCN1C(=O)c2[nH]nc(-c3ccccc3O)c2C1c1ccc(Cl)cc1 (configuration not stated)	-	-	-	-
C=CCN1C(=O)/C(=C\c2cc(C)n(-c3ccccc3F)c2C)C(C(=O)OC)=C1C	-	-	35.8	-
COc1cccc(/C=N/NC(=O)c2ccc(-c3ccccc3)cc2)c1O	-	-	83	-
CCOc1ccc(-n2c(C)cc(/C=N/NC(=S)NCCN3CCOCC3)c2C)cc1	-	-	-	-
CCc1nc2sc(C(c3ccccc3Cl)N3CCC(C(N)=O)CC3)c(O)n2n1 (configuration not stated)	-	-	-	-
O=C(CN1CCOCC1)Nc1ccc(Br)cn1	-	-	-	-
O=C(c1cccc([N+](=O)[O-])c1)c1ccc2c(c1)C(=O)N(CCO)C2=O	-	-	-	-
CC(=O)Nc1ccc(NC(=O)CN2CCN(C)CC2)cc1	-	-	-	-
Cc1cc(Cl)ccc1OCC(=O)Nc1ccc(S(=O)(=O)N2CCCCC2)cc1	-	-	-	-
COc1ccc(S(=O)(=O)N2CCSC2c2cc(OC)c(OC)cc2OC)cc1 (configuration not stated)	-	-	43	-
CCOC(=O)C1=C(N)n2c(s/c(=C/c3cccs3)c2=O)=C(C(=O)OCC)C1c1cccs1 (configuration not stated)	-	-	40.7	-
CCC(=O)N1N=C(c2ccc(OC)cc2)CC1c1cn(-c2ccccc2)nc1-c1ccccc1 (configuration not stated)	-	-	-	-
CCC(C)N1C(=O)S/C(=C/c2cc(C)n(-c3ccccn3)c2C)C1=O (configuration not stated)	-	-	41	-
c1ccc2c(c1)nnn1c3ccccc3nc21	-	-	34.8	-
Cc1ccsc1C(=O)OCC(=O)c1cc(C)n(C)c1C	-	-	66.1	-
COc1cc(OC)cc(C(=O)N2CCN(Cc3c[nH]c4ccccc34)CC2)c1	-	-	-	-
CCn1c(SCC(=O)Nc2ccc(C)c(C)c2)nnc1-c1ccccc1N	-	-	-	-
N#Cc1ccc(-c2nc(-c3c(F)cccc3F)no2)cc1	-	-	-	-
SMILES	MITF primary	FBW7 activator	TEAD-YAP inh	GPR151 activ
CC(Oc1ccccc1)C(=O)N1CCN(CC(=O)c2cccs2)CC1 (configuration not stated)	-	-	-	-
CCOC(=O)c1ccccc1NC(=O)c1sc(N)c(C(=O)OCC)c1C	-	-	54.3	-
O=C(Nc1nnc(-c2ccc(F)cc2)o1)c1cccc(C(F)(F)F)c1	-	-	69.4	-
O=C(Nc1ccc(Br)cn1)c1cccc2ccccc12	-	-	32	-
C/C(=N\Nc1nc2ccccc2[nH]1)c1ccccc1O	52.4	-	-	-
Cc1cc(Br)ccc1NC(=O)c1sc2ncn(CC(=O)N3CCCC3)c(=O)c2c1C	-	-	-	-
COc1ccc(/C(O)=C2\C(=O)C(=O)N(c3ccccn3)C2c2cccc(Oc3ccccc3)c2)cc1 (configuration not stated)	-	-	-	-
Cc1[nH][nH]c(=O)c1C(c1ccc(-c2cccc([N+](=O)[O-])c2)o1)c1c(C)[nH][nH]c1=O	-	-	-	-
Cc1nc2ccccc2c2nc3ccccc3n12	-	-	-	-
C=CCc1cc(/C=c2/sc3n(c2=O)C(c2ccc(Cl)cc2)C(C(=O)OCC)=C(C)N=3)cc(OCC)c1O (configuration not stated)	-	-	-	-
O=C(COc1ccc(Cl)cc1)Nc1ccc(Cl)cn1	-	-	-	-
